Columns and labels:
Assay in all cases: DAPPL (digital affinity profiling via proximity ligation, sequencing); 10 mM Tris-HCl pH 7.5, 50 mM NaCl, 1 mM DTT, 4% glycerol, room temperature, 30 min; GST-TFs on glutathione beads, 16-mer random dsDNA library, 0.1% formaldehyde crosslink after washing; high values mean tight binding
[1] = target: T1, FEV (Homo sapiens, UniProt Q99581 1-238); details: protein: recombinant; tags: N-terminal GST; dsDNA, one strand shown
T1 sequence: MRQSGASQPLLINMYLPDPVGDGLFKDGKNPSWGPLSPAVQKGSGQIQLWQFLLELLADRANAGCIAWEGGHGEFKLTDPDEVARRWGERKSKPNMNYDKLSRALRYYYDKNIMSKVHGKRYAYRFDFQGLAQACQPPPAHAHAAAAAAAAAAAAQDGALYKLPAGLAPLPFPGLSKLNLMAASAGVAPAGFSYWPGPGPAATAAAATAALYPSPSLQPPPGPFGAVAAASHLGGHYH
Summary of the method: (§1)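 Human transcription factors fused to GST were expressed in yeast, captured on glutathione beads, given DNA barcodes and pooled with a GST-only negative control. Pools were incubated with 200 nmole of a 16-mer random double-stranded DNA library in Tris/NaCl/DTT/glycerol buffer at room temperature for 30 min. They were then washed, crosslinked with 0.1% formaldehyde, proximity-ligated (BsaI/T4 ligase, 1 h, 37 °C), PCR-amplified and sequenced on an Illumina NextSeq500. Binding signal is each 6-mer's read frequency for a factor divided by its frequency for the GST control.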

[2] = target: ETV5 (Homo sapiens, UniProt P41161 1-510); details: protein: recombinant; tags: N-terminal GST; dsDNA, one strand shown
Summary of the method: as §1

[3] = target: HSF1 (Homo sapiens, UniProt Q00613 1-529); details: protein: recombinant; tags: N-terminal GST; chain copies: 3; dsDNA, one strand shown
Summary of the method: as §1

[4] = target: T2, SPIC (Homo sapiens, UniProt Q8N5J4 1-248); details: protein: recombinant; tags: N-terminal GST; dsDNA, one strand shown
T2 sequence: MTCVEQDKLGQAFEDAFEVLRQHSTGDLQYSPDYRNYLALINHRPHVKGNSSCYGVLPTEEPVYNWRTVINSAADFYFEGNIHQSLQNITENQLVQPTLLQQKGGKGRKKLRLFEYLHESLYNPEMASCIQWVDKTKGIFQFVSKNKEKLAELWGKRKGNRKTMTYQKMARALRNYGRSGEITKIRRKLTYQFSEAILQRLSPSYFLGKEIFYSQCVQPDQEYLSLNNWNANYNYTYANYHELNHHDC
Summary of the method: as §1

[5] = target: ELF4 (Homo sapiens, UniProt Q99607 1-663); details: protein: recombinant; tags: N-terminal GST; dsDNA, one strand shown
Summary of the method: as §1

[6] = target: T3, ELK4 (Homo sapiens, UniProt P28324-2 1-405); details: protein: recombinant; tags: N-terminal GST; dsDNA, one strand shown
T3 sequence: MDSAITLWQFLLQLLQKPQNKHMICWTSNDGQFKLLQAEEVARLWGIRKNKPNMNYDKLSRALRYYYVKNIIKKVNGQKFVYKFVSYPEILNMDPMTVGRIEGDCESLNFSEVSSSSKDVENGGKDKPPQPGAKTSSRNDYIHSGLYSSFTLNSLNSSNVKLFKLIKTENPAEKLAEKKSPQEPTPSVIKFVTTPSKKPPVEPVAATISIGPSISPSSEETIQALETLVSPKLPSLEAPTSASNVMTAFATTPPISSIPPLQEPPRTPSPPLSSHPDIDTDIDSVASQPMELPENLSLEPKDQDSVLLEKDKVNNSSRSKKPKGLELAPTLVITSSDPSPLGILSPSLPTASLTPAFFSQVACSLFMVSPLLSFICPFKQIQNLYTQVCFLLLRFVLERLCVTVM
Summary of the method: as §1

[7] = target: T4, ETV2 (Homo sapiens, UniProt O00321 1-342); details: protein: recombinant; tags: N-terminal GST; dsDNA, one strand shown
T4 sequence: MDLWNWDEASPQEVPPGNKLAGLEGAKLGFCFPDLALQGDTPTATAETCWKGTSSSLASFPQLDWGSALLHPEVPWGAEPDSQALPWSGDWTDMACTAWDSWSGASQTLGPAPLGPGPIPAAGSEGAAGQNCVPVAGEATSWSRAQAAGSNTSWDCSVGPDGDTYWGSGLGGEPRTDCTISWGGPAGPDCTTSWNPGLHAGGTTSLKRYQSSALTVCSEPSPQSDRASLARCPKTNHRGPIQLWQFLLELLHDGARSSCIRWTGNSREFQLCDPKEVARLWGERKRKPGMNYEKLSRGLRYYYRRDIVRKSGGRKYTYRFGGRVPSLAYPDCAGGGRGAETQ
Summary of the method: as §1

[8] = target: T5, ELF3 (Homo sapiens, UniProt P78545 1-371); details: protein: recombinant; tags: N-terminal GST; dsDNA, one strand shown
T5 sequence: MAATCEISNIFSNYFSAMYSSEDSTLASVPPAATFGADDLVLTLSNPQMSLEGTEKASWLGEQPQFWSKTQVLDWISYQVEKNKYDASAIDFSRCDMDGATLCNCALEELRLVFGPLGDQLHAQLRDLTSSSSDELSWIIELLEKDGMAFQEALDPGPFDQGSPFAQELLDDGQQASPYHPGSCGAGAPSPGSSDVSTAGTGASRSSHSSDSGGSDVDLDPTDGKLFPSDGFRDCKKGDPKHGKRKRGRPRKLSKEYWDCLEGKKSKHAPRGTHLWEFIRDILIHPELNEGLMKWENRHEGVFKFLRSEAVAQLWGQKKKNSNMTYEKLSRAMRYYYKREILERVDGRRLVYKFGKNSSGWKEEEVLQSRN
Summary of the method: as §1

[9] = target: CRX (Homo sapiens, UniProt O43186 1-299); details: protein: recombinant; tags: N-terminal GST; dsDNA, one strand shown
Summary of the method: as §1

[10] = target: ETV1 (Homo sapiens, UniProt P50549 1-477); details: protein: recombinant; tags: N-terminal GST; dsDNA, one strand shown
Summary of the method: as §1

[11] = target: T6, ERF (Homo sapiens, UniProt P50548 1-548); details: protein: recombinant; tags: N-terminal GST; dsDNA, one strand shown
T6 sequence: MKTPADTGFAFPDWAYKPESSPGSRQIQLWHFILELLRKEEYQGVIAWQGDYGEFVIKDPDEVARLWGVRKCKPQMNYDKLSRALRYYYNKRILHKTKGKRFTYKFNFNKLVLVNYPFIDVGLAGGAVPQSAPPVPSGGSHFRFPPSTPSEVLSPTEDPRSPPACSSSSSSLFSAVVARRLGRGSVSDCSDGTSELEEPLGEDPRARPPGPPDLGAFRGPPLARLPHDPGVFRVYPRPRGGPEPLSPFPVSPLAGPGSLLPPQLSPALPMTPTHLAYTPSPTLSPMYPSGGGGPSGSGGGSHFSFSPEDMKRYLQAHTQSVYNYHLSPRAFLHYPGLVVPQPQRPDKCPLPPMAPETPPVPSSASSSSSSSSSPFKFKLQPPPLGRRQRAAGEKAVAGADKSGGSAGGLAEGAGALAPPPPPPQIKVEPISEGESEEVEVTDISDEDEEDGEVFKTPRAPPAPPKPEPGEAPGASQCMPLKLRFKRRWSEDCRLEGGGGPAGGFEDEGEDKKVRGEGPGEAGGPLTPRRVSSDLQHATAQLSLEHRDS
Summary of the method: as §1

[12] = target: T7, ETV3L (Homo sapiens, UniProt Q6ZN32 1-361); details: protein: recombinant; tags: N-terminal GST; dsDNA, one strand shown
T7 sequence: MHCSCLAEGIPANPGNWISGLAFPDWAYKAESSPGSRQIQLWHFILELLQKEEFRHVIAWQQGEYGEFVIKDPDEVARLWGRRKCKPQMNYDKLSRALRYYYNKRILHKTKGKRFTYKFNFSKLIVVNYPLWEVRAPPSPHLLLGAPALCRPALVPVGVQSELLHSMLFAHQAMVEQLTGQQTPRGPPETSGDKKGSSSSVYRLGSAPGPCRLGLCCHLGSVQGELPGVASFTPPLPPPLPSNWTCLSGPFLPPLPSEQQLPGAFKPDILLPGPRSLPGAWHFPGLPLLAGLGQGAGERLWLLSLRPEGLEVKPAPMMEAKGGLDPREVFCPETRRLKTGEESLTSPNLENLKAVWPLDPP
Summary of the method: as §1

[13] = target: T8, ETS2 (Homo sapiens, UniProt P15036 1-469); details: protein: recombinant; tags: N-terminal GST; dsDNA, one strand shown
T8 sequence: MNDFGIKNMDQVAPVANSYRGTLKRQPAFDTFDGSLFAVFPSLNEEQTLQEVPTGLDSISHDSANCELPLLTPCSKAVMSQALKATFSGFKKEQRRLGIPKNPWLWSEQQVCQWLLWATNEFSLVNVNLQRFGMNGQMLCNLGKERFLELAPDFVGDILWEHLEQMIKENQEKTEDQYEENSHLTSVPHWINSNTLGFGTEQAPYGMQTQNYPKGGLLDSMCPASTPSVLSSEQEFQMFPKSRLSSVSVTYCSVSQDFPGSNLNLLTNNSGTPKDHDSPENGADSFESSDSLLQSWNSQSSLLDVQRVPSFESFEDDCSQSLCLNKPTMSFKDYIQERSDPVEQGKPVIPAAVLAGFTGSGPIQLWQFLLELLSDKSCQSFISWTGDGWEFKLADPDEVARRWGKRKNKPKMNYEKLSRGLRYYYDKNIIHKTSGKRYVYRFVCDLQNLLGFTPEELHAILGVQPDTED
Summary of the method: as §1

[14] = target: T9, SPDEF (Homo sapiens, UniProt O95238 1-335); details: protein: recombinant; tags: N-terminal GST; dsDNA, one strand shown
T9 sequence: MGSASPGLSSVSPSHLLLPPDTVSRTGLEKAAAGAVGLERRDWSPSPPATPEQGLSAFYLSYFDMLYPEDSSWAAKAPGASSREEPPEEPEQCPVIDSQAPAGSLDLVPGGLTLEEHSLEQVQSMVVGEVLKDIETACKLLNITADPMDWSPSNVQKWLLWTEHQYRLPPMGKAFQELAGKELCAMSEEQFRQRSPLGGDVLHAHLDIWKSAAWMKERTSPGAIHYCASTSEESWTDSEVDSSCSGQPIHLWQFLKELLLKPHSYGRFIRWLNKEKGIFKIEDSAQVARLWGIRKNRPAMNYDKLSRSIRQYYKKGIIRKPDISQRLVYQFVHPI
Summary of the method: as §1

[15] = target: T10, ETV7 (Homo sapiens, UniProt Q9Y603 1-341); details: protein: recombinant; tags: N-terminal GST; dsDNA, one strand shown
T10 sequence: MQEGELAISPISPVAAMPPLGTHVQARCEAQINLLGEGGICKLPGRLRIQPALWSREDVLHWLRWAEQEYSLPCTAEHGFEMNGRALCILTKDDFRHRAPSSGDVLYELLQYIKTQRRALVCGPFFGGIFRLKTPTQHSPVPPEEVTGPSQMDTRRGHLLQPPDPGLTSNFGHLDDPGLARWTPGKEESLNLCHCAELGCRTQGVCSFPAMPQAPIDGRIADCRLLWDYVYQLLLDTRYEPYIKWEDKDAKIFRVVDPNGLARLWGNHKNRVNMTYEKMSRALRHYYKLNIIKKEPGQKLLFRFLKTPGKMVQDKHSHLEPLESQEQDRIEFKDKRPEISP
Summary of the method: as §1

[16] = target: T11, ELF5 (Homo sapiens, UniProt Q9UKW6-2 1-255); details: protein: recombinant; tags: N-terminal GST; dsDNA, one strand shown
T11 sequence: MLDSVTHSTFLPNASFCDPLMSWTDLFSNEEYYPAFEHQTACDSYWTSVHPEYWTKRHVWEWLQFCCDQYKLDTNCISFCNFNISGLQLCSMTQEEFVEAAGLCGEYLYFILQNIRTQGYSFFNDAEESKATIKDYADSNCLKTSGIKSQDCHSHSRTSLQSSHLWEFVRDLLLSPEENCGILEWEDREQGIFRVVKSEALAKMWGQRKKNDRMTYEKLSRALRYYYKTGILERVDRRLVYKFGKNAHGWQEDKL
Summary of the method: as §1

[17] = target: T12, ETV3 (Homo sapiens, UniProt P41162-2 1-143); details: protein: recombinant; tags: N-terminal GST; dsDNA, one strand shown
T12 sequence: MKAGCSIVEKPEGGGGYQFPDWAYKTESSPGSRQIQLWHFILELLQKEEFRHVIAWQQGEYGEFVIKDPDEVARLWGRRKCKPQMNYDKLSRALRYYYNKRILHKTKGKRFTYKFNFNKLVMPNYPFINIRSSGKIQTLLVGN
Summary of the method: as §1

[18] = target: ETV6 (Homo sapiens, UniProt P41212 1-452); details: protein: recombinant; tags: N-terminal GST; dsDNA, one strand shown
Summary of the method: as §1

Sequence of ETV1 (P50549 whole entry): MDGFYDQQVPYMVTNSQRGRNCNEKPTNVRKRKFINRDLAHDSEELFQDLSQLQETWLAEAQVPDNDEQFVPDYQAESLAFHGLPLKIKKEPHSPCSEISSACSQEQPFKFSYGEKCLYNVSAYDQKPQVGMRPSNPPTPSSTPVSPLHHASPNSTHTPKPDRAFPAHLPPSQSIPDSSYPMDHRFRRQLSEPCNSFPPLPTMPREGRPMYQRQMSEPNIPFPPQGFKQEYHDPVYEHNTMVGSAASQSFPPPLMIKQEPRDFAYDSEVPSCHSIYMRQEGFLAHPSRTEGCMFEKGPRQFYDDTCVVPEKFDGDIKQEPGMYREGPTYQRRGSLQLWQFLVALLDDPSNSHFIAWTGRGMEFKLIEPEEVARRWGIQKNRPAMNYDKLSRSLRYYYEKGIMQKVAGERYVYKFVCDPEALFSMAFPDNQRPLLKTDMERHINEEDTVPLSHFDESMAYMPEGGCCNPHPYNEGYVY
Sequence of ETV6 (P41212 whole entry): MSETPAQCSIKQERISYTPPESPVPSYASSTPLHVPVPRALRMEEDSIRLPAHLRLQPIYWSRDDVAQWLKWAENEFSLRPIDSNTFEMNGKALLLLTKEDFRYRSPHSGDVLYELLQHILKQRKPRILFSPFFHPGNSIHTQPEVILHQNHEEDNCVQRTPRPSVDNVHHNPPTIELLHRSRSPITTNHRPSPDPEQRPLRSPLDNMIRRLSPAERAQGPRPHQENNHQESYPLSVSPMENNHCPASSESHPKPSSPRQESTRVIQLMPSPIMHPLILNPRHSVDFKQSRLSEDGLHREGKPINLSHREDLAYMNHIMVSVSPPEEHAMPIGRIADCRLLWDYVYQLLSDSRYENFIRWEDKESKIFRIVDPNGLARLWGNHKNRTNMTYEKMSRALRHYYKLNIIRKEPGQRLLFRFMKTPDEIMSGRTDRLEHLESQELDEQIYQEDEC
Sequence of ELF4 (Q99607 whole entry): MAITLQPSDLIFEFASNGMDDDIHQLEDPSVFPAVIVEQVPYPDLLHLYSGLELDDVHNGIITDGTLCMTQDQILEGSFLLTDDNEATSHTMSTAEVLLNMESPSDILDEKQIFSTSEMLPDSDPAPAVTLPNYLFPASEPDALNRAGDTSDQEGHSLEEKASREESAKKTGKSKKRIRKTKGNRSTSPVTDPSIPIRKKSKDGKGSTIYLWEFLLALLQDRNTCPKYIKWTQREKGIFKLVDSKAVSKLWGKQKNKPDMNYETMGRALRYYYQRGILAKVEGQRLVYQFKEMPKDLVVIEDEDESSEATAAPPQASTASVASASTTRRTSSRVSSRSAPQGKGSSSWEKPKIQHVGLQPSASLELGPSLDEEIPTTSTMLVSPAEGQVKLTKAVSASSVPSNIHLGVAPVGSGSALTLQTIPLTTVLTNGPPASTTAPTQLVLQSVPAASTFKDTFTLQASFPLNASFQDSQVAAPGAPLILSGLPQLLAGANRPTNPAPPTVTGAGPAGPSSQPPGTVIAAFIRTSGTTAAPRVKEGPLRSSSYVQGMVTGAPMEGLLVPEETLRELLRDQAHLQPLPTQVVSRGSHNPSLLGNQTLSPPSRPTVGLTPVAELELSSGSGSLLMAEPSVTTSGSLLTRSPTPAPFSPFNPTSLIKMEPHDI
Sequence of CRX (O43186 whole entry): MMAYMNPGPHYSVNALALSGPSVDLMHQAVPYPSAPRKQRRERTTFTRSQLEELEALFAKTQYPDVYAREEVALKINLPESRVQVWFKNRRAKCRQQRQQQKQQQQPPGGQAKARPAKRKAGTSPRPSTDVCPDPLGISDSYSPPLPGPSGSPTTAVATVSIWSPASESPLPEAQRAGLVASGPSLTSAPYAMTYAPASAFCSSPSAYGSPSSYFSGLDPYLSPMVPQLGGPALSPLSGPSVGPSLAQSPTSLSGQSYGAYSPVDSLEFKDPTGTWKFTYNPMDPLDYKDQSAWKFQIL
Sequence of ETV5 (P41161 whole entry): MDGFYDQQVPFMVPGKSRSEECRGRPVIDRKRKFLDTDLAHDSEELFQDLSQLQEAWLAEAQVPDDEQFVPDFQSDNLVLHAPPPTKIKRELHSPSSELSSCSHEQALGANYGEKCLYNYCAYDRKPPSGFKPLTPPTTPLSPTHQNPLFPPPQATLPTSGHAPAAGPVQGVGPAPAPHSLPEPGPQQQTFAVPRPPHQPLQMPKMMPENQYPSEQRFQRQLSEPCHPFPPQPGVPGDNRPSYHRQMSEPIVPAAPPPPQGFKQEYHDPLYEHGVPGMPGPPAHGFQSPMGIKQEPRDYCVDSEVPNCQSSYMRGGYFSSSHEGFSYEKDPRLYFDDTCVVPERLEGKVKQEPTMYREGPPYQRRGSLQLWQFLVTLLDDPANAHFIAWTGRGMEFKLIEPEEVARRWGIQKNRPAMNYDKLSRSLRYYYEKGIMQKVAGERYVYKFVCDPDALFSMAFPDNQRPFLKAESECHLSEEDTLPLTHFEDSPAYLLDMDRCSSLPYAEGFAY
Sequence of HSF1 (Q00613 whole entry): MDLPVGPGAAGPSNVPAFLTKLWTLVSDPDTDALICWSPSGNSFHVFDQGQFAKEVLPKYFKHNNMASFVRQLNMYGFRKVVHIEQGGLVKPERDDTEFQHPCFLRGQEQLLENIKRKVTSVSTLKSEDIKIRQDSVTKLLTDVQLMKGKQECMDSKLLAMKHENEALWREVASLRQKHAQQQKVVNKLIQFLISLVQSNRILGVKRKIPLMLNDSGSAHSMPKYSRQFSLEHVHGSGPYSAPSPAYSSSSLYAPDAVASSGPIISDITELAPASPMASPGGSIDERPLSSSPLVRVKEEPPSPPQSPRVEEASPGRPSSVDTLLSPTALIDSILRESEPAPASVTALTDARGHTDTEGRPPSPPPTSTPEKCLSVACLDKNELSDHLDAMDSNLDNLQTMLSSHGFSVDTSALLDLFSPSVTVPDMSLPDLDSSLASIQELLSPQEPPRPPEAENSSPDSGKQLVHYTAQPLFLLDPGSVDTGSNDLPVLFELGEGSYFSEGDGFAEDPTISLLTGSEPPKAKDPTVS

Sequence: TTTTGC
- binding signal [1]: 1.3 fold enrichment (6-mer frequency, TF over GST control)
- binding signal [2]: 1.34 fold enrichment (6-mer frequency, TF over GST control)
- binding signal [3]: 1.36 fold enrichment (6-mer frequency, TF over GST control)
- binding signal [4]: 1.25 fold enrichment (6-mer frequency, TF over GST control)
- binding signal [5]: 1.42 fold enrichment (6-mer frequency, TF over GST control)
- binding signal [6]: 1.3 fold enrichment (6-mer frequency, TF over GST control)
- binding signal [7]: 1.53 fold enrichment (6-mer frequency, TF over GST control)
- binding signal [8]: 1.34 fold enrichment (6-mer frequency, TF over GST control)
- binding signal [9]: 1.41 fold enrichment (6-mer frequency, TF over GST control)
- binding signal [10]: 1.34 fold enrichment (6-mer frequency, TF over GST control)
- binding signal [11]: 1.53 fold enrichment (6-mer frequency, TF over GST control)
- binding signal [12]: 1.35 fold enrichment (6-mer frequency, TF over GST control)
- binding signal [13]: 1.31 fold enrichment (6-mer frequency, TF over GST control)
- binding signal [14]: 1.35 fold enrichment (6-mer frequency, TF over GST control)
- binding signal [15]: 1.36 fold enrichment (6-mer frequency, TF over GST control)
- binding signal [16]: 1.27 fold enrichment (6-mer frequency, TF over GST control)
- binding signal [17]: 1.15 fold enrichment (6-mer frequency, TF over GST control)
- binding signal [18]: 1.49 fold enrichment (6-mer frequency, TF over GST control)

— paper PMC7862700, “An all-to-all approach to the identification of sequence-specific readers for epigenetic DNA modifications on cytosine”
